PubChem BioAssay
The source made the active and inactive calls.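 The calls were made as follows, unless noted: active = inhibition of the reporter signal at or above 50%; inactive = inhibition below 50%.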

Experiments:
[1] = inhibitors of TNFa-induced NFkB p65 translocation, primary screen, imaging, HUVEC, MLSMR starter and 10KST1 sets (AID 438;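 active = inhibition above 20% together with a positive visual image hit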;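 also: compound added about 3h40 before a 20 min TNFalpha stimulation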;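 as to inhibition: signal is the nuclear over cytoplasmic p65 intensity ratio per well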); settings: HUVEC TNFa-induced p65 nuclear translocation; cell count: measured here: nuclei count (cytotoxicity indicator), at 2.08 µM; inhibition: at 2 µM, stronger effect = higher value, 0% TNFa-plus-vehicle, 100% no-TNFa wells
[2] = reduction of polyQ htt aggregates in cells – imaging, exon1htt(103Q)mCFP cells, high-content imaging, primary screen (AID 483;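 active = visual image review flags a hit and inhibition of aggregation exceeds 20%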;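 also: compound exposure lasted 3 days before fixation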;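 as to nuclei count: percent of the per-plate median nuclei count of sample wells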); settings: exon1htt(103Q)mCFP cell line, aggregate imaging, at 2 µM; inhibition of aggregation: stronger effect = higher value; nuclei count: measured here: cell count, toxicity
[3] = endothelial E-selectin expression blockers – imaging, HUVEC, immunofluorescence, MLSMR starter and 10KST1 sets, primary screen (AID 487;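 active = visually confirmed hit in the image check and inhibition above 20%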;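 as to inhibition: signal is fraction of cell area covered by stained E-selectin grains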;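 as to nuclei count: 100% = median nuclei count of all wells on the same plate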); settings: HUVEC TNFalpha-induced E-selectin immunofluorescence imaging, at 2 µM; inhibition: stronger effect = higher value; nuclei count: measured here: cell number, toxicity
[4] = target: Voltage-gated potassium channel subunit beta-2 (Rattus norvegicus) (UniProt P62483); test: inhibitors of rat Kvbeta2 reductase activity – biochemical, NADPH fluorescence, primary screen (AID 622;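 active = fluorescence slope higher than the sample average by over 3 SD, cut at about -0.22 in these data, passing the limit was not always enough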;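 also: slope of raw intensity against log time taken from 70 to 1610 s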); settings: recombinant KvBeta, 4-cyanobenzaldehyde reduction, at 10 µM, stronger effect = higher value
[5] = target: Voltage-gated potassium channel subunit beta-2 (Rattus norvegicus) (UniProt P62483); test: enhancers of rat Kvbeta2 NADPH turnover – biochemical, NADPH fluorescence, primary screen (AID 623;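 active = NADPH fluorescence slope more negative than the mean of all samples by about 3 SD, 99.7% confidence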;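 also: fluorescence intensity change per second fitted from 20 to 320 s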); settings: Recombinant KvBeta, NADPH fluorescence decrease slope, 10 min; at 10 µM; stronger effect = lower value
[6] = target: Alpha-2C adrenergic receptor (Homo sapiens) (UniProt P18825); test: compounds altering alpha2C-coupled GIRK flux – cell-based, HEK293 alpha2C/GIRK1/2, thallium flux, primary screen (AID 624;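 active = fluorescence slope after compound addition differing from the mean of all screened samples at 99.7% confidence, in either direction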;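 also: slope of fluorescence ratio to pre-addition baseline per second over 15 to 24 s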); settings: thallium flux BTC fluorescence, at 10 µM, actives lie on both sides
[7] = blockers of RIG-like receptor reporter activation – cell-based, Sendai virus stimulus, luciferase, 10K MLSCN set, TLR/RLR signaling modifier project, primary screen (AID 602276;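 active = inhibition at or above 50% at 10 µM; inactive = inhibition below 50%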;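 also: firefly luciferase from ISG56 promoter only with Renilla not read in this screen; 0% = Sendai virus plus DMSO and 100% = medium plus DMSO without virus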); settings: HEK293 RL24 IRF3 luciferase reporter, at 10 µM, stronger effect = higher value
[8] = TLR3 IRF3 reporter activation blockers – cell-based, poly I:C stimulus, luciferase, 10K MLSCN set, primary screen (AID 602277); settings: HEK293-TLR3 RL24 IRF3 luciferase reporter, at 10 µM, stronger effect = higher value

Sequence of Voltage-gated potassium channel subunit beta-2 (Rattus norvegicus) (P62483 whole entry, looked up): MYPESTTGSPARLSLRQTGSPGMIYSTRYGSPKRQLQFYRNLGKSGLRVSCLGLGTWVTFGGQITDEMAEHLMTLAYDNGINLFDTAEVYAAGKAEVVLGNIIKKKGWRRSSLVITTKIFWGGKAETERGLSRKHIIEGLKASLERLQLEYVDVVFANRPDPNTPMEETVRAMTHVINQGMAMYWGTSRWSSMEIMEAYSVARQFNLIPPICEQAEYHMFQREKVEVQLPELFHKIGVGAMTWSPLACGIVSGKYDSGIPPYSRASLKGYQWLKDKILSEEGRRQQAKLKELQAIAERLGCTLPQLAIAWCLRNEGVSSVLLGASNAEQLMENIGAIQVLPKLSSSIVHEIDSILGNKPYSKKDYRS
Sequence of Alpha-2C adrenergic receptor (Homo sapiens) (P18825 whole entry, looked up): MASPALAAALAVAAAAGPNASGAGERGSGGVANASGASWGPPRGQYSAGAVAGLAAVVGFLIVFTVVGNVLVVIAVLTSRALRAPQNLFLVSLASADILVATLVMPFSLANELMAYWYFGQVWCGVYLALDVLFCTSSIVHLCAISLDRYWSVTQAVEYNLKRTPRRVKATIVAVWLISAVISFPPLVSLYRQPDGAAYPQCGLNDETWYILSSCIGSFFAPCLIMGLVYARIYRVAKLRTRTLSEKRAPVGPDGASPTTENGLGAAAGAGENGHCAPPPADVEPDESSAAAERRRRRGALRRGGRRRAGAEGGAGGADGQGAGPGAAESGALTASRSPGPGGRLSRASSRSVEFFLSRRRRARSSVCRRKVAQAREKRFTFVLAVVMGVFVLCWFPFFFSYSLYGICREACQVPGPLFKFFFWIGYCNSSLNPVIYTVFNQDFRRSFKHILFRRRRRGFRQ

Compound | cell count [1] | inhibition [1] | inhibition of aggregation [2] | nuclei count [2] | inhibition [3] | nuclei count [3] | fluorescence slope [4] | NADPH fluorescence slope [5] | slope [6] | inhibition [7] | inhibition [8]
Cc1ccc2cccc(SCC(=O)N3CCOCC3)c2n1 | 286 | -6.7% (inactive) | 28% (inactive) | 72.7% | -45.8% (inactive) | 105% | -0.327 (inactive) | 7.7e-06 (inactive) | 0.00384 (inactive) | 6.65% (inactive) | 31.6% (inactive)
CCOc1cc(NC(=O)c2ccco2)c(OCC)cc1NC(=O)CCC(=O)NCc1cccnc1 | 600 | 4.9% (inactive) | 2.6% (inactive) | 97.7% | 16% (inactive) | 90.3% | -0.358 (inactive) | 1.7e-05 (inactive) | 0.00315 (inactive) | 9.41% (inactive) | 23.3% (inactive)
COc1ccccc1-c1nnc(SCc2ccccn2)n1C | 307 | 7.6% (inactive) | -5.8% (inactive) | 97.6% | -25.6% (inactive) | 104% | -0.581 (inactive) | 0.000106 (inactive) | 0.0056 (inactive) | -14.7% (inactive) | -10.3% (inactive)
Cc1ccc2c(c1)nnn2C1CCN(C(=O)NC23CC4CC(CC(C4)C2)C3)CC1 | 471 | -9.4% (inactive) | 11.5% (inactive) | 122% | 19.9% (inactive) | 98.1% | -0.423 (inactive) | -4e-05 (inactive) | 0.00535 (inactive) | 18.3% (inactive) | 22.5% (inactive)
CCOC(=O)Cc1csc(/C(=N/O)C(N)=O)n1 | 638 | 2.7% (inactive) | 0.1% (inactive) | 126% | -62.8% (inactive) | 108% | -0.48 (inactive) | -9.9e-05 (inactive) | 0.00629 (inactive) | 13.2% (inactive) | 15.9% (inactive)
Cc1cc(C)cc(N2C(=O)CC(N3CCOCC3)C2=O)c1 (centres undefined) | 459 | 3% (inactive) | -4.9% (inactive) | 105% | 38.6% (inactive) | 98.8% | -0.355 (inactive) | 3e-05 (inactive) | 0.00693 (inactive) | 13.8% (inactive) | 32.5% (inactive)
COc1ccc2[nH]c(=O)c(CN(Cc3cccs3)S(=O)(=O)c3cccc4nsnc34)cc2c1 | 510 | -4.2% (inactive) | -15.3% (inactive) | 110% | -68.8% (inactive) | 110% | -0.523 (inactive) | -0.000153 (inactive) | 0.00524 (inactive) | 8.33% (inactive) | 71.5% (active)
O=C(NCCC1=CCCCC1)c1cc2c(s1)CS(=O)(=O)C2 | 610 | 6% (inactive) | -19.3% (inactive) | 102% | 31% (inactive) | 94.9% | -0.433 (inactive) | -0.000138 (inactive) | 0.00559 (inactive) | -7.34% (inactive) | -9.88% (inactive)
O=S(NCc1ccco1)C12CC3CC(CC(C3)C1)C2 (centres undefined) | 426 | 12.5% (inactive) | 1.2% (inactive) | 102% | -2.2% (inactive) | 101% | -0.582 (inactive) | -2e-07 (inactive) | 0.00485 (inactive) | -5.22% (inactive) | 0.485% (inactive)
Cc1nc2ccc(S(=O)(=O)NCC(=O)N3CCCCC3)cc2s1 | 277 | -3% (inactive) | 11.4% (inactive) | 79.6% | 27.3% (inactive) | 94.4% | -0.488 (inactive) | -4.1e-05 (inactive) | 0.00708 (inactive) | -10.6% (inactive) | -1.82% (inactive)
CSCCC(NC(=O)c1ccco1)C(=O)OC(C)C(=O)NC(=O)NC1CCCCC1 (centres undefined) | 538 | -6.1% (inactive) | 7.6% (inactive) | 88% | -79.7% (inactive) | 100% | -0.485 (inactive) | 1e-05 (inactive) | 0.00394 (inactive) | 13.1% (inactive) | 20.3% (inactive)
CCN(CCCNC(=O)COc1cc(=O)n(CC)c2ccccc12)c1ccccc1 | 377 | 0.6% (inactive) | 1.3% (inactive) | 104% | 13.8% (inactive) | 96.1% | -0.501 (inactive) | -4e-05 (inactive) | 0.00565 (inactive) | 5.07% (inactive) | 7.25% (inactive)
CC1CCN(Cc2ccc(NC(=O)C3CCN(c4nnc(-n5cccc5)s4)CC3)cc2)CC1 | 720 | -3% (inactive) | 13.7% (inactive) | 50.5% | 44.3% (inactive) | 97.9% | -0.409 (inactive) | -5.4e-05 (inactive) | 0.0059 (inactive) | 10.3% (inactive) | 44% (inactive)
CC(c1ccco1)N(Cc1ccco1)C(=O)Nc1ccccc1 (centres undefined) | 511 | 1% (inactive) | 13.9% (inactive) | 90.3% | -45.1% (inactive) | 97.5% | -0.574 (inactive) | 5.2e-05 (inactive) | 0.00511 (inactive) | -3.9% (inactive) | -21.4% (inactive)
